Results published in PubChem BioAssay (EPA / NIEHS).
Where “and” joins values, the source holds several entries; their conditions need not be identical. Equal entries are not always repeated. The source holds several records for some structures; these can differ, active in one and inactive in another. Calls of active or inactive are those of the source. Rule for the calls: active = hit-call score of the fitted dose curve at least 0.9, where 1 is the maximum; inactive = score below 0.9.

Columns and labels:
[1] = read-out: urokinase plasminogen activator (uPA), PLAU (gene 5328); assay: BSK_KF3CT_uPA: BioMAP Diversity Plus: KF3CT Assay for urokinase plasminogen activator (uPA) Biomarker Activity (AID 2283075); conditions: primary human keratinocytes with fibroblasts; actives raise or lower the signal
Summary of the method: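 ELISA readout of uPA, analyzed for signal gain or loss relative to DMSO, from a human primary keratinocyte–foreskin fibroblast co-culture measured 24 h after chemical treatment.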

CD40, CD40 (gene 958) [2] = assay: BSK_LPS_CD40: BioMAP Diversity Plus: LPS Assay for CD40 Biomarker Activity (AID 2283076); conditions: primary human HUVEC with PBMC; actives raise or lower the signal
Summary of the method: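 Primary human umbilical vein endothelial cells co-cultured with peripheral blood mononuclear cells, LPS-stimulated, were dosed with chemical and read 24 h later. CD40 levels were measured by ELISA and fitted bidirectionally against DMSO as negative control and baseline.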

[3] = read-out: E-selectin (Homo sapiens) (UniProt P16581); assay: BSK_LPS_Eselectin: BioMAP Diversity Plus: LPS Assay for Eselectin Biomarker Activity (AID 2283077); conditions: primary human HUVEC with PBMC; actives raise or lower the signal
Summary of the method: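 Human umbilical vein endothelial cells co-cultured with peripheral blood mononuclear cells under LPS stimulation; E-selectin measured by ELISA 24 h after chemical dosing. Activity fitted bidirectionally against DMSO as negative control and baseline.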

[4] = read-out: Interleukin-8 (IL8), CXCL8 (gene 3576); assay: BSK_LPS_IL8: BioMAP Diversity Plus: LPS Assay for Interleukin-8 (IL8) Biomarker Activity (AID 2283078); conditions: primary human HUVEC with PBMC; actives raise or lower the signal
Summary of the method: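 Human umbilical vein endothelial cells co-cultured with PBMC were stimulated with LPS; IL-8 levels were measured by ELISA 24 h after chemical dosing. Activity was fitted bidirectionally against DMSO as negative control and baseline.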

[5] = BSK_LPS_SRB: Viability Assessment in the BioMAP Diversity Plus: LPS Assay (AID 2283079); conditions: primary human HUVEC with PBMC;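 note: total protein by sulforhodamine B absorbance as a cytotoxicity measure; measured one day after compound addition; fitted in both directions against DMSO so loss or gain of signal counts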
Summary of the method: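 Human umbilical vein endothelial cells co-cultured with PBMC (LPS system) were dosed for 24 h. Total protein was stained with 0.1% sulforhodamine B after 10% TCA fixation, read at 560 nm, and fitted bidirectionally against DMSO baseline.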

[6] = read-out: Interleukin-1 alpha (IL1a), IL1A (gene 3552); assay: BSK_LPS_IL1a: BioMAP Diversity Plus: LPS Assay for Interleukin-1 alpha (IL1a) Biomarker Activity (AID 2283080); conditions: primary human HUVEC with PBMC; actives raise or lower the signal
Summary of the method: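 Human umbilical vein endothelial cells co-cultured with peripheral blood mononuclear cells were LPS-stimulated and exposed to test chemicals for 24 h. IL-1 alpha was quantified by ELISA, with bidirectional curve fitting against DMSO as the negative control and baseline.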

[7] = read-out: Monocyte Chemoattractant Protein-1 (MCP1), CCL2 (gene 6347); assay: BSK_LPS_MCP1: BioMAP Diversity Plus: LPS Assay for Monocyte Chemoattractant Protein-1 (MCP1) Biomarker Activity (AID 2283081); conditions: primary human HUVEC with PBMC; actives raise or lower the signal
Summary of the method: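 HUVEC plus PBMC co-culture (human primary cells, LPS system) exposed to test chemical for 24 h; MCP-1 measured by ELISA. Bidirectional curve fitting against DMSO baseline; parallel SRB total-protein staining flags overt cytotoxicity.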

[8] = BSK_LPS_PGE2: BioMAP Diversity Plus: LPS Assay for Prostaglandin E2 (PGE2) Biomarker Activity (AID 2283082); conditions: primary human HUVEC with PBMC; actives raise or lower the signal
Summary of the method: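 HUVEC plus PBMC co-culture stimulated with LPS; secreted PGE2 quantified by ELISA 24 h after chemical dosing. Activity fitted bidirectionally against DMSO as negative control and baseline; parallel SRB total-protein staining served as cytotoxicity check.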

[9] = read-out: Macrophage colony-stimulating factor (MCSF), CSF1 (gene 1435); assay: BSK_LPS_MCSF: BioMAP Diversity Plus: LPS Assay for Macrophage colony-stimulating factor (MCSF) Biomarker Activity (AID 2283083); conditions: primary human HUVEC with PBMC; actives raise or lower the signal
Summary of the method: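 Human umbilical vein endothelial cells co-cultured with peripheral blood mononuclear cells were exposed to compound for 24 h. M-CSF levels were measured by ELISA, and bidirectional curve fitting used DMSO as the negative control and baseline.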

[10] = read-out: Tissue Factor, F3 (gene 2152); assay: BSK_LPS_TissueFactor: BioMAP Diversity Plus: LPS Assay for Tissue Factor Biomarker Activity (AID 2283084); conditions: primary human HUVEC with PBMC; actives raise or lower the signal
Summary of the method: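 Human umbilical vein endothelial cells co-cultured with peripheral blood mononuclear cells were dosed and stimulated with LPS. Cell-surface CD142 was quantified by ELISA at 24 h. Activity was fitted bidirectionally against DMSO baseline.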

[11] = read-out: Tumor necrosis factor (Homo sapiens) (UniProt P01375); assay: BSK_LPS_TNFa: BioMAP Diversity Plus: LPS Assay for Tumour Necrosis Factor alpha (TNFa) Biomarker Activity (AID 2283085); conditions: primary human HUVEC with PBMC; actives raise or lower the signal
Summary of the method: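 Human umbilical vein endothelial cells co-cultured with PBMC were exposed to test chemical and TNFa measured by ELISA 24 h after dosing. Bidirectional curve fitting was done relative to DMSO as negative control and baseline.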

[12] = read-out: Vascular cell adhesion molecule 1 (VCAM1), VCAM1 (gene 7412); assay: BSK_LPS_VCAM1: BioMAP Diversity Plus: LPS Assay for Vascular cell adhesion molecule 1 (VCAM1) Biomarker Activity (AID 2283086); conditions: primary human HUVEC with PBMC; actives raise or lower the signal
Summary of the method: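 Human umbilical vein endothelial cells co-cultured with peripheral blood mononuclear cells under LPS stimulation were exposed to test chemical for 24 h. VCAM-1 levels were then measured by ELISA, with bidirectional curve fitting relative to DMSO as negative control and baseline.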

CD40, CD40 (gene 958) [13] = assay: BSK_SAg_CD40: BioMAP Diversity Plus: SAg Assay for CD40 Biomarker Activity (AID 2283088); conditions: primary human HUVEC with PBMC; actives raise or lower the signal
Summary of the method: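 Human umbilical vein endothelial cells co-cultured with PBMC; CD40 levels measured by ELISA with fluorescence read-out 24 h after chemical dosing. Gain or loss of signal fitted bidirectionally against DMSO baseline.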

CD69, CD69 (gene 969) = assay: BSK_SAg_CD69: BioMAP Diversity Plus: SAg Assay for CD69 Biomarker Activity (AID 2283089); conditions: primary human HUVEC with PBMC; actives raise or lower the signal
Summary of the method: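 ELISA, fluorescence read-out: CD69 on human umbilical vein endothelial cell + PBMC co-culture, 24 h post-dosing. Gain or loss of signal fitted bidirectionally against DMSO baseline.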

[14] = read-out: Monocyte Chemoattractant Protein-1 (MCP1), CCL2 (gene 6347); assay: BSK_SAg_MCP1: BioMAP Diversity Plus: SAg Assay for Monocyte Chemoattractant Protein-1 (MCP1) Biomarker Activity (AID 2283090); conditions: primary human HUVEC with PBMC; actives raise or lower the signal
Summary of the method: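 MCP-1 levels in the endothelial–PBMC SAg co-culture were quantified by ELISA at 24 h post-dosing; both increases and decreases versus DMSO scored. Cytotoxicity monitored by SRB total protein in parallel cultures.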

[15] = read-out: E-selectin (Homo sapiens) (UniProt P16581); assay: BSK_SAg_Eselectin: BioMAP Diversity Plus: SAg Assay for Eselectin Biomarker Activity (AID 2283091); conditions: primary human HUVEC with PBMC; actives raise or lower the signal
Summary of the method: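 HUVEC co-cultured with PBMC, compound dosed then read at 24 h; E-selectin measured by ELISA. Activity fitted bidirectionally against DMSO as negative control and baseline.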

[16] = read-out: Monokine induced gamma interferon (MIG), CXCL9 (gene 4283); assay: BSK_SAg_MIG: BioMAP Diversity Plus: SAg Assay for Monokine induced gamma interferon (MIG) Biomarker Activity (AID 2283092); conditions: primary human HUVEC with PBMC; actives raise or lower the signal
Summary of the method: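 ELISA readout of MIG/CXCL9; primary human umbilical vein endothelial cells co-cultured with peripheral blood mononuclear cells; 24 h post-dose; gain/loss fit vs DMSO baseline.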

[17] = BSK_SAg_PBMCCytotoxicity: PBMC Cytotoxicity Assessment in the BioMAP Diversity Plus: SAg Assay (AID 2283093); conditions: primary human HUVEC with PBMC;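 note: PBMC viability measured as Alamar Blue reduction fluorescence at 546/580 nm; fitted both ways against DMSO so a hit may be loss or gain of signal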
Summary of the method: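 Compound added to 75,000 PBMC/well for 1 h; SEB and TSST-1 then added at 20 ng/mL final each; 90 h incubation; Alamar Blue 6 h; read 546/580 nm ex/em. Activity fitted bidirectionally relative to DMSO baseline.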

[18] = read-out: Interleukin-8 (IL8), CXCL8 (gene 3576); assay: BSK_SAg_IL8: BioMAP Diversity Plus: SAg Assay for Interleukin-8 (IL8) Biomarker Activity (AID 2283094); conditions: primary human HUVEC with PBMC; actives raise or lower the signal
Summary of the method: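 Human umbilical vein endothelial cells co-cultured with peripheral blood mononuclear cells; IL-8 measured by ELISA 24 h after chemical dosing. Bidirectional concentration-response fitting used DMSO as negative control and activity baseline.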

CD38, CD38 (gene 952) = assay: BSK_SAg_CD38: BioMAP Diversity Plus: SAg Assay for CD38 Biomarker Activity (AID 2283087); conditions: primary human HUVEC with PBMC; actives raise or lower the signal
Summary of the method: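 Fluorescence ELISA of cell-surface CD38 served as the read-out, with either increase or decrease fitted against DMSO controls. Cells were a human umbilical vein endothelium plus PBMC co-culture under SEB/TSST-1 stimulation, measured 24 h after dosing.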

Sequence of Tumor necrosis factor (Homo sapiens) (P01375 whole entry, looked up): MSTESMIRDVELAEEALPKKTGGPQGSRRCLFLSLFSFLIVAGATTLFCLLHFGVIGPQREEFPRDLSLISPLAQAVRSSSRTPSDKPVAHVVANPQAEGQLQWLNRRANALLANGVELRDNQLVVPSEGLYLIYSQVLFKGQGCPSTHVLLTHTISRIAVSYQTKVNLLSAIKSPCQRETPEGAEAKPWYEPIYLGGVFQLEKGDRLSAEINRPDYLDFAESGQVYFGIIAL
Sequence of E-selectin (Homo sapiens) (P16581 whole entry, looked up): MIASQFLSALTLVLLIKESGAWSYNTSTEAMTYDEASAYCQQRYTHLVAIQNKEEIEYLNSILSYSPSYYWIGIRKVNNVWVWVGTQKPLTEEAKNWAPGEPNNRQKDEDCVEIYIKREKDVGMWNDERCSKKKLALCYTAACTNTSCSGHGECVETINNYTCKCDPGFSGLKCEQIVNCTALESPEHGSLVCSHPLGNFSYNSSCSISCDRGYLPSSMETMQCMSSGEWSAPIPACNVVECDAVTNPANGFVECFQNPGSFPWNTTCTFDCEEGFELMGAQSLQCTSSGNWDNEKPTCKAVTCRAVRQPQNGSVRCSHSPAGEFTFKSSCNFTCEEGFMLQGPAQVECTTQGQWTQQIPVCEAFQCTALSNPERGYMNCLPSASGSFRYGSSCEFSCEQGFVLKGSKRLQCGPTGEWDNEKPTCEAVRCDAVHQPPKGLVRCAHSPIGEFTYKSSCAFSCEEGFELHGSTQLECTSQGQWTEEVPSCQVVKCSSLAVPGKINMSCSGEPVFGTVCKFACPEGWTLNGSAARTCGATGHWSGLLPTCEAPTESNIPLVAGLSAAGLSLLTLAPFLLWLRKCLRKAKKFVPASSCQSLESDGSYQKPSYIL

SMILES: Cc1ccc(S(=O)(=O)O)cc1C
- outcome [1]: inactive
- outcome (CD40, CD40 (gene 958) [2]): inactive
- outcome [3]: inactive
- outcome [4]: inactive
- outcome [5]: inactive
- outcome [6]: inactive
- outcome [7]: inactive
- outcome [8]: inactive
- outcome [9]: inactive
- outcome [10]: inactive
- outcome [11]: inactive
- outcome [12]: inactive
- outcome (CD40, CD40 (gene 958) [13]): inactive
- outcome (CD69, CD69 (gene 969)): inactive
- outcome [14]: inactive
- outcome [15]: inactive
- outcome [16]: inactive
- outcome [17]: inactive
- outcome [18]: inactive

SMILES: Cn1cnc([N+](=O)[O-])c1Sc1ncnc2nc[nH]c12
- outcome [1]: inactive
- outcome [3]: inactive
- outcome [4]: inactive
- outcome [5]: inactive
- outcome [6]: inactive
- outcome [7]: inactive
- outcome [8]: inactive
- AC50 [9]: 20.3 µM (active) and 5.64 µM (active)
- outcome [9]: inactive
- outcome [10]: inactive
- AC50 [11]: 19.2 µM (active) and 15.7 µM (active)
- outcome [11]: inactive
- AC50 [12]: 25.3 µM (active) and 6.4 µM (active) and 13.7 µM (active)
- AC50 (CD40, CD40 (gene 958) [13]): 13.3 µM (active) and 8.21 µM (active)
- outcome (CD40, CD40 (gene 958) [13]): inactive
- outcome (CD69, CD69 (gene 969)): inactive
- AC50 [14]: 19.9 µM (active) and 12.6 µM (active)
- outcome [14]: inactive
- AC50 [15]: 6.91 µM (active) and 12.6 µM (active) and 16.9 µM (active)
- outcome [16]: inactive
- AC50 [18]: 12.9 µM (active) and 12.6 µM (active) and 9.23 µM (active)

SMILES: CC(C)=CCCC(C)CCO (stereo unspecified)
- outcome [1]: inactive
- outcome (CD40, CD40 (gene 958) [2]): inactive
- outcome [3]: inactive
- outcome [4]: inactive
- outcome [5]: inactive
- outcome [6]: inactive
- outcome [7]: inactive
- outcome [8]: inactive
- outcome [9]: inactive
- outcome [10]: inactive
- outcome [11]: inactive
- outcome [12]: inactive
- outcome (CD40, CD40 (gene 958) [13]): inactive
- outcome (CD69, CD69 (gene 969)): inactive
- outcome [14]: inactive
- outcome [15]: inactive
- outcome [16]: inactive
- outcome [17]: inactive
- outcome [18]: inactive

SMILES: CC(C)CCO
- outcome [1]: inactive
- outcome [3]: inactive
- outcome [4]: inactive
- outcome [5]: inactive
- outcome [6]: inactive
- outcome [7]: inactive
- outcome [8]: inactive
- outcome [9]: inactive
- outcome [10]: inactive
- outcome [11]: inactive
- outcome [12]: inactive
- outcome (CD38, CD38 (gene 952)): inactive
- outcome (CD40, CD40 (gene 958) [13]): inactive
- outcome (CD69, CD69 (gene 969)): inactive
- outcome [14]: inactive
- outcome [15]: inactive
- outcome [16]: inactive
- outcome [17]: inactive
- outcome [18]: inactive

SMILES: CCNc1ccccc1
- outcome [1]: inactive
- outcome (CD40, CD40 (gene 958) [2]): inactive
- outcome [3]: inactive
- outcome [4]: inactive
- outcome [5]: inactive
- outcome [6]: inactive
- outcome [7]: inactive
- outcome [8]: inactive
- outcome [9]: inactive
- outcome [10]: inactive
- outcome [11]: inactive
- outcome [12]: inactive
- outcome (CD40, CD40 (gene 958) [13]): inactive
- outcome (CD69, CD69 (gene 969)): inactive
- outcome [14]: inactive
- outcome [15]: inactive
- outcome [16]: inactive
- outcome [17]: inactive
- outcome [18]: inactive

SMILES: O=C(O)c1cc(N=Nc2ccc(S(=O)(=O)Nc3ccccn3)cc2)ccc1O
- outcome [1]: inactive
- outcome (CD40, CD40 (gene 958) [2]): inactive
- outcome [3]: inactive
- outcome [4]: inactive
- outcome [5]: inactive
- outcome [6]: inactive
- outcome [7]: inactive
- outcome [8]: inactive
- outcome [9]: inactive
- outcome [10]: inactive
- outcome [11]: inactive
- outcome [12]: inactive
- outcome (CD40, CD40 (gene 958) [13]): inactive
- outcome (CD69, CD69 (gene 969)): inactive
- outcome [14]: inactive
- outcome [15]: inactive
- outcome [16]: inactive
- outcome [17]: inactive
- outcome [18]: inactive
